Cruzain Triton = blocks cruzain activity in presence of Triton detergent; 200,000 tested, 0.43% active; Potency, µM, inactives show max response, negative = inhibition, usual class: inhibitors; purified cruzain, Z-FR-AMC fluorescence, 0.01% Triton; P25779;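 note: plate controls were neutral wells for no effect and buffer without enzyme for full effect; nearly all actives have a fitted effect of over 40% in size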
Target sequence (P25779 123-467 limits assumed): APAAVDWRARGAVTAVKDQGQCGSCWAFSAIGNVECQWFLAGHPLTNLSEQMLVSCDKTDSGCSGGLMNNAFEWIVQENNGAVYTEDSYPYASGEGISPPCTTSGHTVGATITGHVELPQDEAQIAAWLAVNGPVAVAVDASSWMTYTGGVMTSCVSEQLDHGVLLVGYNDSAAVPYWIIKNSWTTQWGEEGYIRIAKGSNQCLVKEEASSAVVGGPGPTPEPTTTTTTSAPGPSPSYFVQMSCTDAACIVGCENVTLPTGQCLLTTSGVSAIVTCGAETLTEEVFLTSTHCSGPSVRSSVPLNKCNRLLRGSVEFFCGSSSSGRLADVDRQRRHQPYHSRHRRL
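Compounds were screened in titration against cruzain (1.5 nM) with 0.01% Triton X-100 to counter colloidal aggregation. Activity was the AMC fluorescence increase over 60 s after adding 2 uM Z-FR-AMC at pH 5.5.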
Cruzain noTriton = inhibitors of Trypanosoma cruzi cruzain without detergent; AID 1476; purified cruzain, Z-FR-AMC fluorescence, no detergent; 200,000 tested, 2.3% active; Potency, µM, for the others: max response, negative = inhibition, usual class: inhibitors;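 note: plate controls were enzyme without inhibitor for no effect and buffer without enzyme for full effect; nearly all actives have a fitted effect of over 40% in size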
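Detergent-free condition (0.00005% Triton X-100) in acetate buffer pH 5.5 with DTT. 1.5 nM enzyme and compound were pre-mixed 15 min, then 2 uM Z-FR-AMC substrate added; reaction progress from fluorescence change between first and third reads (60 s).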
Numbers without * were called inactive; ? = inconclusive; ! = a repeat was not active. Only some compounds are listed: those with a hit (about 2.4% of all), similar ones and a draw of the others. Calls come from the whole dose curve; as a rule, active = well fitted curve in the direction sought with a large enough effect; inconclusive = small, poorly fitted or top-dose-only effect, or another doubt; inactive = no such curve, though single readings can be large; an effect the other way counts as inactive or inconclusive. Potency is the fitted concentration of half-maximal effect.

SMILES	Cruzain Triton	Cruzain noTriton
CCc1ccc(-c2cc(-c3n[nH]c(=S)n3CC)c3ccccc3n2)cc1	-3%	16µM*
O=C(Nc1ccc(OCc2cc(=O)n3c4c(sc3n2)CCCC4)cc1)c1cccc(F)c1	0%	12%
COc1ccc(/C=N/OCc2nc3c4c(ncn3n2)Oc2ccc3ccccc3c2C4c2ccccc2)cc1 (stereo not given)	5%	1.6µM*
CC(=O)Nc1ccc(NC(=O)c2cc(-c3ccc4c(c3)OCCO4)on2)cc1	0%	-8%
Cc1ccccc1NC(=O)c1ccc2c(c1)c(C)c(C)n2Cc1ccccc1	0%	-20%
O=C(O)CCC(=O)c1cccc2ccccc12	-2%	-9%
CCCCc1cc(=O)oc2cc(OCc3nn[nH]n3)c(Cl)cc12	-8%	2%
NS(=O)(=O)c1ccc(NC(=O)N2c3ccccc3Sc3ccccc32)cc1	-2%	1%
COc1cc(/C=C(\C#N)c2nc3ccccc3[nH]2)ccc1OC(=O)c1ccco1	-4%	-9%
COc1ccc(Br)cc1/C=N/NC(=O)CNC(=O)/C=C/c1ccccc1	-4%	?
Cc1ccc(-c2nnc(SCC(=O)NC3CCCC3)nc2-c2ccc(C)cc2)cc1	?	13µM*
CCCCN(CCCC)CC(O)Cn1cc(/C=C/C(=O)c2ccccc2)c2ccccc21 (stereo not given)	-7%	-1%
COc1ccc(CCC(=O)NCc2ccc3c(c2)CCN3C(=O)c2cccc(C)c2)cc1	-3%	21%
N#Cc1nc(Cc2cccc3ccccc23)oc1N1CCN(c2ccccc2)CC1	1%	7.9µM*
CC(=O)Nc1cccc(NC(=O)CSc2cn(CC(=O)N(C(C)C)C(C)C)c3ccccc23)c1	-5%	11%
COc1ccccc1/C=C/C=N/n1c(-c2cc(C)[nH]n2)n[nH]c1=S	-9%	4%
COc1cc(OC)c2c(-c3cccc(-c4ccc(O)cc4)c3)cc(=O)oc2c1	0%	?
CC(=O)Nc1ccc2nc(NC(=O)CS(=O)(=O)c3ccc(C)cc3)sc2c1	-4%	-21%
CCOC(=O)/C=c1\s/c(=C\c2ccc(C)cc2)c(=O)n1CC(=O)NCc1ccco1	-1%	16µM*
CCCCc1nn2c(=O)cc(COC(=O)c3cccc(NC(=O)c4cccs4)c3)nc2s1	0%	0%
CCOc1ccccc1-c1nc(SCC(=O)c2ccc(OC)c(Br)c2)n[nH]1	-4%	-3%
CCn1c(C(=O)NCc2cc(Br)ccc2OC)cc2oc3ccccc3c21	-5%	32µM*
Cc1cc(C)cc(-n2c(SCC(=O)Nc3ccc4c(c3)OCCO4)nc3c([nH]c4ccccc43)c2=O)c1	0%	?
Cc1ccc(NC(=O)C(Cc2ccccc2)NS(=O)(=O)c2cccs2)cc1Cl (stereo not given)	-1%	13µM*
N#CC1=C(N)N2C(=C(C#N)C1c1ccccc1)Sc1ccccc12 (stereo not given)	-2%	13µM*
SMILES	Cruzain Triton	Cruzain noTriton
COc1cccc(CNC(=O)C(Cc2ccccc2)NS(=O)(=O)c2ccc3c(c2)CCN3C(C)=O)c1 (stereo not given)	-6%	-1%
Cc1cc(C(=O)COC(=O)CC2Sc3ccccc3NC2=O)c(C)n1-c1ccc(Br)cc1 (stereo not given)	2%	4µM*
COc1cccc(C(=O)Nc2nc3ccc(S(=O)(=O)N4CCCC4)cc3s2)c1	-9%	-6%
COc1cccc(C(=O)NCC(c2ccc(N(C)C)cc2)N2CCc3ccccc32)c1 (stereo not given)	-13%	?
CC(=O)c1cccc(NS(=O)(=O)c2ccc(N/C=C\C(=O)c3ccc(C)cc3)cc2)c1	4%	-4%
CCOC(=O)c1ccc(NC(=O)CCn2c(=O)c3cccn3c3ccccc32)cc1	-2%	0%
O=C(Nc1nc(-c2ccc(Cl)s2)cs1)c1ccccc1	-1%	-3%
COc1cccc(NC(=O)/C(C#N)=C/c2c(C)n(Cc3ccccc3)c3ccccc23)c1	-3%	7.9µM*
Cc1cc(C)n2nc(SCC(=O)Nc3cc(Cl)ccc3C)nc2n1	-2%	5%
COc1ccc(OC)c(/C=N/NC(=O)Cc2nc3ccccc3[nH]2)c1	22µM*	?
FC(F)(F)c1nc2ccc(SSc3ccc4nc(C(F)(F)F)[nH]c4c3)cc2[nH]1	-2%	-5%
Cc1ccc(/C=C/C(=O)Nc2nc3ccccc3[nH]2)cc1	3%	25µM*
COc1ccccc1NC(=O)CSc1nc(N)cc(N)n1	5%	-4%
CCOc1ccc(CNC(=O)c2ccc3c(c2)c(C)c(C)n3Cc2ccc(Cl)cc2)cc1	2%	10µM*
CCOc1ccccc1C(=O)N1CCN(CCc2ccccn2)CC1	0%	-7%
COc1cccc(NC(=O)/C(C#N)=C\c2cn(Cc3ccc(Cl)cc3)c3ccccc23)c1	-3%	10µM*
CCC(C)NC(=O)COC(=O)c1oc2ccccc2c1CSc1ccc(Cl)cc1 (stereo not given)	-3%	25µM*
CC(C)c1c(C#N)c(N)nc(SCC(=O)c2cc3ccccc3oc2=O)c1C#N	1%	-37%
COc1ccc(Nc2oc(-c3ccc(COc4ccc(OC)cc4)o3)nc2C#N)cc1	-3%	-28%
CC1(C)CC2CC(C)(CN2C(=O)COC(=O)CNC(=O)c2ccc(Cl)c(Cl)c2)C1 (stereo not given)	7.9µM*	7.9µM*
COc1ccc2c(c1)Cc1cc(N=[N+]([O-])c3ccc4c(c3)Cc3cc(OC)ccc3-4)ccc1-2	0%	-10%
Nc1nnc(SCCCC(=O)c2ccccc2)s1	0%	2%
CC1CCN(c2nc3ccccc3nc2C(C#N)C(=O)NC2CCCCC2)CC1 (stereo not given)	-4%	20µM*
CCSC1=NC2(CCN(C(=O)NC3CCCCC3)CC2)N=C1c1ccc(C)cc1	0%	-1%
COc1ccc(/C=N/NC(=O)c2cccc(NC(=O)c3ccc(Cl)cc3)c2)c(OC)c1	-7%	?
SMILES	Cruzain Triton	Cruzain noTriton
COc1c(F)c(F)c(C(=O)Nc2ccc3oc(-c4ccncc4)nc3c2)c(F)c1F	1%	?
C=CCn1c(-c2oc3nc(-c4ccccc4)cc(-c4ccccc4)c3c2N)n[nH]c1=S	-11%	25µM*
COc1ccc(OC)c(C2=NNC(=NCc3ccc4c(c3)OCO4)SC2)c1	-8%	13µM*
Cc1cnc2c(c1SCC(=O)NCc1ccc(F)cc1)c(=O)n(C)c(=O)n2C	0%	-3%
O=C(CSc1nc2ccsc2c(=O)n1-c1ccc(Br)cc1)NCc1ccccc1	1%	6%
COc1cccc([C@@H]2Oc3ccc(Br)cc3C[C@H]2OC(=O)N[C@H](C)C2CCCCC2)c1	-3%	-14%
Cc1ccc(Cn2cnc3nc4c(cc3c2=O)CC(C)CC4)cc1 (stereo not given)	-6%	-4%
COc1ccc(CC(=O)N2CCc3cc(OC)c(OC)cc3C2COc2ccc3c(C)cc(=O)oc3c2)cc1OC (stereo not given)	5%	?
O=C(Nc1cccc(S(=O)(=O)Nc2ccccc2Cl)c1)c1ccc(N2CCCC2)c([N+](=O)[O-])c1	-1%	10µM*
C[C@@]12C=CC(=O)C=C1CC[C@H]1[C@H]3CC[C@](O)(C(=O)CO)[C@]3(C)CC(=O)[C@@H]12	-3%	-2%
O=c1cc(NCc2ccccc2)nc2n1CCCS2	-3%	25µM*
O=S(=O)(c1cccc(F)c1)N1CCC(Oc2ccc(-n3cnnn3)cc2)CC1	-3%	-1%
O=S(=O)(Nc1nc2ccccc2nc1Nc1ccc2c(c1)OCO2)c1ccccc1	-3%	?
Cc1ccc2c(c1)N(C(=O)c1ccco1)C(C)(C)c1ssc(=S)c1-2	-2%	32µM*
Cc1nn(C)cc1C1C(C#N)=C(N)N(c2cccnc2)C2=C1C(=O)CCC2 (stereo not given)	-3%	-16%

From PubChem BioAssay
